# Laboratory results reported in PubChem BioAssay (EPA / NIEHS).
# Activity calls are given as the source filed them. The calls were made as follows: active = hit-call score of the fitted dose curve at least 0.9, where 1 is the maximum; inactive = score below 0.9.
# Assay: ATG_AP_2_CIS: Attagene CIS-FACTORIAL HepG2 Assay for human Activator Protein 2 (AP-2) (AID 2282932)
# Conditions: HepG2 AP-2 cis-reporter, Attagene transcription factor profiling; actives raise or lower the signal
# Experimental: ATG_CIS is a cell-based, multiplexed-readout assay that uses HepG2, a human liver cell line, with measurements taken at 24 hours after chemical dosing in a 24-well plate.ATG_AP_2_CIS is one of 52 assay component(s) measured or calculated from the ATG_CIS assay. It is designed to make measurements of mRNA induction, a form of inducible reporter, as detected with fluorescence intensity signals by Reverse transcription polymerase chain reaction (RT-PCR) and Capillary electrophoresis technology.Data from the assay component ATG_AP_2_CIS was analyzed into 1 assay endpoint. This assay endpoint, ATG_AP_2_CIS, was analyzed with bidirectional fitting relative to DMSO as the negative control and baseline of activity. Using a type of inducible reporter, measures of mRNA for gain or loss-of-signal activity can be used to understand the reporter gene at the transcription factor-level as they relate to the gene TFAP2A and TFAP2B and TFAP2D. Furthermore, this assay endpoint can be referred to as a primary readout, because this assay has produced multiple assay endpoints where this one serves a reporter gene function. To generalize the intended target to other relatable targets, this assay endpoint is annotated to the dna binding intended target family, where the subfamily is basic helix-turn-helix leucine zipper.
# Human liver HepG2 cells are transiently transfected with multiple reporter transcription units (MRTUs) in 6-well plates using FuGene 6 reagent (Roche; 3 ml FuGene/1 mg DNA). The MRTU constructs are regulated by a cis-regulating element (promoter). […] A major difference between the CIS and TRANS system is that in CIS activities of endogenous TFs are measured, whereas the TRANS assay evaluates changes in activities of exogenous, chimeric NR-Gal4 proteins. […] At the end of 24 hour incubation, total RNA was isolated using TriZol reagent (Invitrogen). The isolated RNA is then reverse-transcribed using oligo(dT) primer and Mo-MLV reverse transcriptase (Invitrogen) with DNAse I (Ambion) treatment for 30 min. The one-tenth of the produced cDNA was amplified by PCR using Taq DNA polymerase (Invitrogen) and two reporter sequence-specific primers. The PCR products were fluorescently labeled by primer extension with 6-arboxyfluorescein (6-FAM) 5'-labeled reporter sequence-specific primer (2 min at 95 C, 20 s at 68 C and 10 min at 72 C) and these products were digested with 5U of HpaI (New England Biolabs) for 2h at 37 C. The fragments were purified using Qiaquick PCR columns (Qiagen), analyzed on an ABI 3130xL genetic analyzer (Applied Biosystems) with peak positions identified by using a set of X-rhodamine (ROX)-labeled MapMarker1000 molecular weight standards (BioVentures). The raw capillary electrophoresis data was processed using Attagraph software (Attagene).
SMILES,outcome,AC50
CCC(Cc1c(I)cc(I)c(N)c1I)C(=O)O (stereo not given),inactive,
C#CC(O)CCC (stereo not given),inactive,
CCN=C1C=CC(=C(c2ccc(N(CC)CC)cc2)c2ccc(N(CC)CC)cc2)c2ccccc21,,3.68 µM (active)
CC1=CC2C3C=CC(C3)C2C1C (stereo not given),inactive,
CCOCN(C(=O)CS(=O)(=O)O)c1c(C)cccc1CC,inactive,
FC(F)(F)C(F)(F)C(F)(F)C(F)(F)C(F)(F)C(F)(F)C(F)(F)CCI,inactive,
O=C(O)C(F)(F)OC(F)(F)C(F)(F)OC(F)(F)C(F)(F)OC(F)(F)F,inactive,
Cc1ccc2c(c1)OCC(=O)CO2,inactive,
O=C(O)C(F)(F)C(F)(F)C(F)(F)OC(F)(C(F)(F)F)C(F)(F)F,inactive,
C=C(C)C(=O)OCC(F)(F)C(F)(F)C(F)(F)C(F)F,inactive,
c1ccc(C[P+](c2ccccc2)(c2ccccc2)c2ccccc2)cc1,inactive,
OCC(O)CC(F)(F)C(F)(F)C(F)(F)C(F)(F)C(F)(F)C(F)(F)C(F)(F)C(F)(F)F (stereo not given),inactive,
Cc1ccc(S(=O)(=O)C(I)I)cc1,,13.1 µM (active)
CCN(CC)c1ccc(N=Nc2ccccc2)cc1,inactive,
O=C=Nc1cccc2c(N=C=O)cccc12,inactive,
Brc1ccccn1,inactive,
OCC1CCCO1 (stereo not given),inactive,
CC(C)OC=O,inactive,
CC(C)CC=C(C=O)c1ccccc1,inactive,
C[C@]12CC[C@H]3C(=CCc4cc(O)ccc43)[C@@H]1CCC2=O,inactive,

SMILES,outcome,AC50
CC(O)C#CC(C)O (stereo not given),inactive,
O=C(Cl)c1ccc(Cl)cc1Cl,inactive,
CN(C(=O)C(F)(F)C(F)(F)C(F)(F)F)[Si](C)(C)C,inactive,
COc1ccccc1C=O,inactive,
CN(C)C(C)(C)CO,inactive,
CC(C)Nc1ccc(NC(C)C)c2c1C(=O)c1ccccc1C2=O,inactive,
FC(F)(F)C(F)(F)C(F)(F)CC1CO1 (stereo not given),inactive,
CCCCC(CC)COC(=O)c1ccc(N(C)C)cc1 (stereo not given),inactive,
O=C1OC(=O)c2ccc3c4c(ccc1c24)C(=O)OC3=O,inactive,
CC1=CCC2C(=O)OC(=O)C2C1 (stereo not given),inactive,
FC(F)(F)C(F)(F)C(F)(F)C(F)(F)C(F)(F)C(F)(F)CC[Si](Cl)(Cl)Cl,inactive,
N#CCCOCCC#N,inactive,
Nc1cc([N+](=O)[O-])cc(Cl)c1O,inactive,
NCC(F)(F)C(F)(F)C(F)(F)C(F)(F)C(F)(F)C(F)(F)F,inactive,
Nc1cccnc1N,inactive,
O=S(=O)(OCC(F)(F)F)C(F)(F)C(F)(F)C(F)(F)C(F)(F)F,inactive,
CO[Si](CCCOCC1CO1)(OC)OC (stereo not given),inactive,
CC(C)(C)c1cc(CCC(=O)OCC(COC(=O)CCc2cc(C(C)(C)C)c(O)c(C(C)(C)C)c2)(COC(=O)CCc2cc(C(C)(C)C)c(O)c(C(C)(C)C)c2)COC(=O)CCc2cc(C(C)(C)C)c(O)c(C(C)(C)C)c2)cc(C(C)(C)C)c1O,inactive,
O=S(=O)(Cl)C(F)(F)C(F)(F)C(F)(F)C(F)(F)C(F)(F)C(F)(F)C(F)(F)C(F)(F)F,inactive,
C[Si](C)O[Si](C)C,inactive,
